# Compound activity as filed in PubChem BioAssay.
# Rows were chosen to be rich in hits. Some 11% of all compounds tested hit in one or more screens of this group.
# Tau ThT inhib = tau fibrillization inhibition (ThT binding); P10636; recombinant tau K18 P301L, heparin-induced fibrillization, ThT fluorescence; Potency, µM (doses to about 57.4 µM), for inactives: top-dose activity, negative = inhibition, actives largely listed as inhibitors; 2.1% of 270,000 active; also: potency is read from the fitted curve at half-maximal effect; nearly all actives have a fitted effect of over 55% in size
# Target sequence (P10636 561-689 P618L limits assumed): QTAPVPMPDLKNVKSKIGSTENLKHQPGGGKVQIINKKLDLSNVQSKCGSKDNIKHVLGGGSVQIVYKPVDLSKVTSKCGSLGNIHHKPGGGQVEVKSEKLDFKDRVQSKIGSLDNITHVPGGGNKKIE
#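 In this qHTS, human K18 P301L tau is incubated with compound and heparin for 6 hr at 37 C, and Thioflavin T fluorescence then reports fibril load.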
# FBPA coupling cs = inhibits coupling enzyme system, counter-screen for aldolase hits. coupling enzyme system counterscreen, AmpLite Red fluorescence. activity change, negative = inhibition, % at 58.2 µM, hits read low. 0.67% of 290,000 active. AID 2472; in the data active = activity change below about -30%
#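 Final compound at 57.5 uM, incubated 10 min at RT with coupling enzyme reagent (glyceraldehyde-3-phosphate), then 20 min with substrate and AmpLite Red detection. Fluorescence read at 525/598 nm; tests interference with the coupling assay, not aldolase inhibition.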
# Tau FP inhib = tau fibrillization inhibition (FP). K18 P301L tau heparin fibrillization, Alexa594 FP, 6 h. 0.39% of 280,000 active. Potency, µM (highest dose often 57.7 µM), for the others: at the highest dose activity, negative = inhibition, actives largely listed as inhibitors; also: potency is read from the fitted curve at half-maximal effect; nearly all actives have a fitted effect of over 55% in size
#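 Recombinant K18 P301L […], labeled with Alexa 594 at 0.24 uM over 15 uM unlabeled; heparin inducer 20 uM final; 37 C, 6 hr; FP endpoint.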
# Tau fluor counter = counter-screen for tau fibril formation inhibitors; tau K18 P301L Alexa594 fluorescence, heparin fibrillization; Potency, µM (highest dose often 57.7 µM), without a hit: top-dose activity change, negative = decrease; 0.93% of 280,000 active; AID 1463; also: potency is read from the fitted curve at half-maximal effect; nearly all actives have a fitted effect of over 55% in size
#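 Human tau K18 P301L (15 uM unlabeled, 0.24 uM Alexa 594-labeled) in 100 mM sodium acetate pH 7 with 20 uM heparin, 6 hr at 37 C. ThT 30 uM added, 1 hr ambient; Alexa 594 FP and total fluorescence read at 555/632 nm.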
# G9a block = G9a (human) methyltransferase inhibition | 8.8% of 350,000 active | AID 504332 | Potency, µM (highest dose often 102 µM), without a hit: top-dose activity, negative = inhibition, most hits filed as inhibitors | G9a H3K9 monomethylation, AlphaScreen, 2 h; also: potency is read from the fitted curve at half-maximal effect; nearly all actives have a fitted effect of over 75% in size
# Target sequence (Q96KQ7 913-1193 limits assumed): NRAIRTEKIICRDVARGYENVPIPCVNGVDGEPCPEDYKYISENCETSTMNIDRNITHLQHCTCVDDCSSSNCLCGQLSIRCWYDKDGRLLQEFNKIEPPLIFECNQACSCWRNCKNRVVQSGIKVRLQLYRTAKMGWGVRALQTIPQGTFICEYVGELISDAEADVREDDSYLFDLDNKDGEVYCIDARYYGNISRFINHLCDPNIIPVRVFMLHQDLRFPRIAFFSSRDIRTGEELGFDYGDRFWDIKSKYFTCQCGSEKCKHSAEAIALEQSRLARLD
#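 Methyltransferase reactions run at room temperature for 2 h (20 nM enzyme, 500 nM biotin-H3K9 peptide, 20 uM SAM) after a 15 min compound preincubation; product detected by AlphaScreen beads and anti-H3K9me1 antibody.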
# Sfp inh = Sfp phosphopantetheinyl transferase inhibition; Q9F4F7; Biochemical Sfp PPTase activity, qHTS; Potency, µM, for inactives: largest response in the series, negative = inhibition, hits mostly inhibitors; 3.5% of 310,000 active; AID 1490;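 also: the enzyme is Sfp with the accession as filed and its product quenches rhodamine fluorescence; potency is read from the fitted curve at half-maximal effect; 0% = enzyme reaction without inhibitor and -100% = no enzyme wells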
#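 Sfp 15 nM + cpd, 15 min RT; start w/ rhodamine-CoA 5 uM, BHQ-2-YbbR 12.5 uM (final); 50 mM Hepes pH 7.6, 10 mM MgCl2, 0.01% NP-40, 0.01% BSA; read 525/598 nm at 0 and 30 min.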
# Active calls of the source: *; ? = inconclusive; · = no result given; ! = a repeat was not active; [ ] = dose if it differs, or a comment. Unless noted, calls follow the shape of the dose curve; as a rule, active = well fitted curve in the direction sought with a large enough effect; inconclusive = small, poorly fitted or top-dose-only effect, or another doubt; inactive = no such curve, though single readings can be large; an effect the other way counts as inactive or inconclusive. Unless noted, % is scaled to controls: 0 for no effect and ±100 for the full control effect.
SMILES,Tau ThT inhib,FBPA coupling cs,Tau FP inhib,Tau fluor counter,G9a block,Sfp inh
N#Cc1c(Nc2ccc(F)cc2)sc(C(=O)c2ccccc2)c1N,-11.9%,7.2,-2.4%,?,-23.8%,-6.5%
CCOc1ccc(C(=O)COC(=O)Cc2n[nH]c(=O)c3ccccc23)cc1,·,·,·,·,-37.1%,·
Cn1c(=O)c2c(nc(N/N=C/c3ccc(OC(=O)c4ccco4)cc3)n2Cc2ccccc2Cl)n(C)c1=O,?,0.5,10.0%,7.94µM*[quencher],4.1%,-15.4%
O=C(O)CN1C(=O)/C(=C/C=C/c2ccccc2)SC1=S,11.2µM*,9.7,-6.3%,-7.5%,?,-43.0%
CCSc1nnc(NC(=O)CCN2C(=O)C3CCCCC3C2=O)s1 (centres undefined),·,·,·,·,17.0%[12.7 µM],·
COc1cc(N=c2ssnc2Cl)cc(OC)c1,-1.4%,-12.2,2.7%,-8.7%,?,1.78µM*
CCN(CC)C(=O)c1cccc(NC(=O)C2=COCCO2)c1,·,·,·,·,17.2%[12.7 µM],·
O=c1c2ccccc2nc(COc2ccccc2)n1/N=C/c1ccco1,?,0.6,1.4%,-16.3%,3.1%,-15.9%
CCn1c(=O)cc(OCC(=O)NCc2ccc(C)o2)c2ccccc21,-11.4%,-3.9,4.8%,9.0%,?,31.6µM*
CCCCN(C)Cc1c(O)ccc2c(=O)c(-c3ccccc3OC)coc12,·,-0.2,·,·,37.5%,-2.0%
COc1ccc(NC(=O)CCCc2nnc3n(C)c(=O)c4sccc4n23)cc1,·,-0.1,·,·,5.8%,10.8%
COc1cc(NS(=O)(=O)c2ccc(NS(=O)(=O)c3ccc(NC(C)=O)cc3)cc2)nc(OC)n1,·,11.0,·,·,17.1%,15.7%
CCN(CC)C(=O)CSc1nc2c(sc(=S)n2-c2ccccc2)c(=O)n1-c1ccc(OC)cc1OC,·,-0.3,·,·,2µM*,22.4µM*
CCOC(=O)c1c(NC(=O)CSc2c[nH]c3ccccc23)sc2c1CCCC2,3.0%,-13.7,0.8%,-5.0%,?,8.4%
Cc1cn(CC(=O)c2ccccc2)c2ccccc12,·,-1.3,·,·,·,1.5%
N#Cc1c(Nc2ccccc2)sc(C(=O)c2ccccc2)c1N,?,3.4,?,?,10µM*,-17.5%
CC(=O)Nc1nc(COc2ccccc2)cs1,-9.2%,-0.4,1.5%,5.0%,0.3%[59 µM],9.0%
COc1ccc(N2CCN(C(=O)c3ccc(NC(=O)c4nsc5ccccc45)cc3)CC2)cc1,?,·,?,?,10µM*,·
O=C(CSc1nnc(-c2ccncc2)n1-c1ccccc1)N1CCN(c2ccc(Cl)cc2)CC1,?,2.3,-1.4%,-13.7%,28.2µM*,17.5%
CC(C)N1CCN(C(=O)c2cccc(Cl)c2)CC1,·,0.6,·,·,25.1µM*,-16.4%
COC(=O)N1[C@H](C)C=C[C@]1(Cc1ccccc1)C(=O)NCc1ccc(C)o1,?,-3.1,?,-6.1%,·,44.7µM*
Cc1ccc(C(=O)N2C3=C(CCCC3)C(=O)NC23CCCCC3)cc1,-9.4%,0.5,-5.1%,-8.4%,5.4%,1.2%
COc1cc(N)c(Cc2nccc3cc(OC)c(OC)cc23)cc1OC,?,-30.6*,-8.1%,-27.1%,?,-22.0%
Cc1ccc(NC(=O)CCC(=O)NNS(=O)(=O)c2ccccc2)c(C)c1,-1.0%,-1.1,4.8%,1.2%,50.1µM*,11.6%
Cc1cc(NC(c2cccnc2)c2ccc3cccnc3c2O)no1 (centres undefined),?,-13.3,8.4%,-8.6%,35.5µM*,-20.8%
O=C(CCN1C(=O)/C(=C\c2ccccc2)SC1=S)NNC(=O)c1ccccc1O,·,2.1,·,·,7.6%,-11.9%
CCOc1ccc(/C=N/Nc2ccc(C(F)(F)F)cc2[N+](=O)[O-])cc1O,-3.8%,-0.6,-5.4%,-6.1%,44.7µM*,-5.1%
COc1cccc(CNCc2ccc(SC)cc2)c1OC,3.5%,1.7,1.2%,3.4%,22.4µM*,-18.1%
